Values without a mark were called inactive. Records with an inconclusive call do not appear. Where a call stands in place of a potency, no number is given. The source made the active and inactive calls. Calls come from the whole dose curve.
Biological target: Acetylcholinesterase (Homo sapiens) (UniProt P22303)
Assay: Acetylcholinesterase (AChE) small molecule antagonists: enzyme-based qHTS assay (AID 1347397); note: nearly all actives have a fitted effect of over 55% in size
Settings: Potency: AChE enzyme activity inhibition; outcome: AChE enzyme activity inhibition; series mostly up to 115 µM
Method in brief: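 First, recombinant human AChE (50 mU/mL as dispensed) received test compound or DMSO. Second, plates stood 30 min at room temperature. Third, DTNB and acetylthiocholine were added, followed by 10 min at room temperature and colorimetric detection.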

Acetylcholinesterase (Homo sapiens), sequence (P22303 whole entry, looked up): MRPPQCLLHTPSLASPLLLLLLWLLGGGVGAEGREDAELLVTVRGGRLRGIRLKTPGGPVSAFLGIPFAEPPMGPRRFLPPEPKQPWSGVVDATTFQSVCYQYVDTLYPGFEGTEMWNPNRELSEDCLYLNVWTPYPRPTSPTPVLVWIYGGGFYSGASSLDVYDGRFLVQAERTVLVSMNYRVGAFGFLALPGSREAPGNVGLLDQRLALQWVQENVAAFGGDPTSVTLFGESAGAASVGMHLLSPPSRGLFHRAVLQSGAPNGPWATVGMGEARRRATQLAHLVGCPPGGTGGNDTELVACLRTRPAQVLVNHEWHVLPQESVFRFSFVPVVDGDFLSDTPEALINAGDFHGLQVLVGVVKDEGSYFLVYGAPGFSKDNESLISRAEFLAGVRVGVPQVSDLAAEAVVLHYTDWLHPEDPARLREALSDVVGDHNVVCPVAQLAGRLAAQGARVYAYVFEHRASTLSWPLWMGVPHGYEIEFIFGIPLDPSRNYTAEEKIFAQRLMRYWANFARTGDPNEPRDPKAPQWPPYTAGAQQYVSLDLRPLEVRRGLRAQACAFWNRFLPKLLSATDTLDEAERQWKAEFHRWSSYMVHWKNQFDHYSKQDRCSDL

| Structure (SMILES) | Potency | activity change, negative = inhibition | outcome |
| --- | --- | --- | --- |
| CC(=O)Nc1ccc(N)cc1 | inactive | – | – |
| CCn1cc(C(=O)O)c(=O)c2cc(F)c(N3CCN(C)CC3)cc21 | – | -0.504% [at 23.6 µM] | – |
| O=C(NS(=O)(=O)/C=C/c1ccccc1)c1ccc(F)cc1Cl | inactive | – | – |
| CC(C)CCOCCC(C)C | inactive | – | – |
| CCCCCCCCCCCCCCNCCO | inactive | – | – |
| C[N+]1(CC2COC(c3ccccc3)(C3CCCCC3)O2)CCCCC1 (stereo not given) | inactive | – | – |
| CCCCCC[C@@H](CCC)C(=O)O | inactive | – | – |
| CCOC(C)OCC | inactive | – | – |
| C=C1C(C)(C)[C@@]2(Cl)C(Cl)[C@]1(Cl)C(Cl)(Cl)C2(Cl)Cl (stereo not given in full) | inactive | – | – |
| CC1(C)NC(=O)NC1=O | inactive | – | – |
| ClCCl | inactive | – | – |
| Nc1ccc(Oc2cccc(Oc3ccc(N)cc3)c2)cc1 | inactive | – | – |
| C[N+](C)(C)CCO | – | – | inactive |
| O=C(Oc1ccccc1)c1ccc2ccccc2c1O | inactive | – | – |
| C1CNCCN1 | – | – | inactive |
| CC1=CC(=O)/C(=C(/C)O)C(=O)O1 | inactive | – | – |
| CC(NCCC(c1ccccc1)c1ccccc1)c1ccccc1 (stereo not given) | inactive | – | – |
| Cn1cnc2c(=O)[nH]c(N)nc21 | inactive | – | – |
| CC(C)c1ccc(C=O)cc1 | inactive | – | – |
| Cn1sccc1=O | inactive | – | – |

| Structure (SMILES) | Potency | activity change, negative = inhibition | outcome |
| --- | --- | --- | --- |
| CC(O)COc1ccccc1 (stereo not given) | inactive | – | – |
| CC(C)=CC=O | inactive | – | – |
| c1cc2ccc3ccc4ccc5cccc6c(c1)c2c3c4c56 | – | 0.28% [at 4.07 µM] | – |
| Cc1cc(C)nc(NS(=O)(=O)c2ccc(N)cc2)n1 | inactive | – | – |
| CC(CO)(CO)CO | inactive | – | – |
| CCCCOC(=O)CCC(C)=O | inactive | – | – |
| CC(=O)OCC(=O)[C@@]1(O)[C@H](C)C[C@H]2[C@@H]3CCC4=CC(=O)C=C[C@]4(C)[C@@]3(F)[C@@H](O)C[C@@]21C | inactive | – | – |
| O=C1CCC/C=C\CCCCCCCCCC1 | inactive | – | – |
| Cc1ccc(-n2nc(C(C)(C)C)cc2NC(=O)Nc2ccc(OCCN3CCOCC3)c3ccccc23)cc1 | inactive | – | – |
| OC[C@H]1O[C@@H](O[C@H]2[C@H](O)[C@@H](O)[C@H](O)O[C@@H]2CO)[C@H](O)[C@@H](O)[C@H]1O | inactive | – | – |
| ClC/C=C/CCl | inactive | – | – |
| Nc1ccc(S(=O)(=O)NC(=O)c2ccccc2)cc1 | inactive | – | – |
| CN(C)CCC=C1c2ccccc2CCc2ccccc21 | inactive | – | – |
| CCCCCC(C)=O | inactive | – | – |
| COc1ccc(C(=O)c2cccc(O)c2)c(OC)c1 | inactive | – | – |
| O=C1OCCN1/N=C/c1ccc([N+](=O)[O-])o1 | inactive | – | – |
| CC(C)(CO)[N+](=O)[O-] | inactive | – | – |
| C=CC(=O)OCC(CO)(COCC(COC(=O)C=C)(COC(=O)C=C)COC(=O)C=C)COC(=O)C=C | inactive | – | – |
| CC(=O)O[C@H]1CC[C@@]2(C)C(=CC[C@@H]3[C@@H]2CC[C@]2(C)C(C(C)=O)=CC[C@@H]32)C1 | inactive | – | – |
| CCCCCCCCCCCCCCCC(=O)OCC | inactive | – | – |

Biological target: Acetylcholinesterase (Homo sapiens) (UniProt P22303)
Assay: Acetylcholinesterase (AChE) small molecule antagonists: fluorescence cell-based qHTS assay (AID 1347398); note: nearly all actives have a fitted effect of over 50% in size
Settings: SH-SY5Y cells; Potency: AChE activity; outcome: AChE activity; series mostly up to 115 µM
Method in brief: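 Homogeneous quantitative HTS format. SH-SY5Y cells seeded at 2,000 per well settle overnight at 37 C. Compound pretreatment runs 30 min (37 C, 5% CO2); substrate/probe mix then reacts 40 min at RT before reading 490/520 nm.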

| Structure (SMILES) | Potency | activity change, negative = inhibition | outcome |
| --- | --- | --- | --- |
| CC(=O)Nc1ccc(N)cc1 | inactive | – | – |
| CCn1cc(C(=O)O)c(=O)c2cc(F)c(N3CCN(C)CC3)cc21 | – | 2.98% [at 23.8 µM] | – |
| O=C(NS(=O)(=O)/C=C/c1ccccc1)c1ccc(F)cc1Cl | inactive | – | – |
| CC(C)CCOCCC(C)C | inactive | – | – |
| CCCCCCCCCCCCCCNCCO | inactive | – | – |
| C[N+]1(CC2COC(c3ccccc3)(C3CCCCC3)O2)CCCCC1 (stereo not given) | inactive | – | – |
| CCCCCC[C@@H](CCC)C(=O)O | inactive | – | – |
| CCOC(C)OCC | inactive | – | – |
| C=C1C(C)(C)[C@@]2(Cl)C(Cl)[C@]1(Cl)C(Cl)(Cl)C2(Cl)Cl (stereo not given in full) | inactive | – | – |
| CC1(C)NC(=O)NC1=O | inactive | – | – |
| ClCCl | inactive | – | – |
| Nc1ccc(Oc2cccc(Oc3ccc(N)cc3)c2)cc1 | inactive | – | – |
| C[N+](C)(C)CCO | – | – | inactive |
| O=C(Oc1ccccc1)c1ccc2ccccc2c1O | inactive | – | – |
| C1CNCCN1 | – | – | inactive |
| CC1=CC(=O)/C(=C(/C)O)C(=O)O1 | inactive | – | – |
| CC(NCCC(c1ccccc1)c1ccccc1)c1ccccc1 (stereo not given) | inactive | – | – |
| Cn1cnc2c(=O)[nH]c(N)nc21 | inactive | – | – |
| CC(C)c1ccc(C=O)cc1 | inactive | – | – |
| Cn1sccc1=O | inactive | – | – |

| Structure (SMILES) | Potency | activity change, negative = inhibition | outcome |
| --- | --- | --- | --- |
| CC(O)COc1ccccc1 (stereo not given) | inactive | – | – |
| CC(C)=CC=O | inactive | – | – |
| c1cc2ccc3ccc4ccc5cccc6c(c1)c2c3c4c56 | – | 9.19% [at 3.98 µM] | – |
| Cc1cc(C)nc(NS(=O)(=O)c2ccc(N)cc2)n1 | inactive | – | – |
| CC(CO)(CO)CO | inactive | – | – |
| CCCCOC(=O)CCC(C)=O | inactive | – | – |
| CC(=O)OCC(=O)[C@@]1(O)[C@H](C)C[C@H]2[C@@H]3CCC4=CC(=O)C=C[C@]4(C)[C@@]3(F)[C@@H](O)C[C@@]21C | inactive | – | – |
| O=C1CCC/C=C\CCCCCCCCCC1 | inactive | – | – |
| Cc1ccc(-n2nc(C(C)(C)C)cc2NC(=O)Nc2ccc(OCCN3CCOCC3)c3ccccc23)cc1 | inactive | – | – |
| OC[C@H]1O[C@@H](O[C@H]2[C@H](O)[C@@H](O)[C@H](O)O[C@@H]2CO)[C@H](O)[C@@H](O)[C@H]1O | inactive | – | – |
| ClC/C=C/CCl | inactive | – | – |
| Nc1ccc(S(=O)(=O)NC(=O)c2ccccc2)cc1 | inactive | – | – |
| CN(C)CCC=C1c2ccccc2CCc2ccccc21 | inactive | – | – |
| CCCCCC(C)=O | inactive | – | – |
| COc1ccc(C(=O)c2cccc(O)c2)c(OC)c1 | inactive | – | – |
| O=C1OCCN1/N=C/c1ccc([N+](=O)[O-])o1 | inactive | – | – |
| CC(C)(CO)[N+](=O)[O-] | inactive | – | – |
| C=CC(=O)OCC(CO)(COCC(COC(=O)C=C)(COC(=O)C=C)COC(=O)C=C)COC(=O)C=C | inactive | – | – |
| CC(=O)O[C@H]1CC[C@@]2(C)C(=CC[C@@H]3[C@@H]2CC[C@]2(C)C(C(C)=O)=CC[C@@H]32)C1 | inactive | – | – |
| CCCCCCCCCCCCCCCC(=O)OCC | inactive | – | – |

Reference: PubChem BioAssay (Tox21)
